# High-throughput results deposited in PubChem by National Center for Advancing Translational Sciences (NCATS).
# G9a block = inhibitors of human histone lysine methyltransferase G9a. G9a H3K9 monomethylation, AlphaScreen, 2 h. AID 504332. Potency, µM (highest dose often 102 µM), for the others: top-dose activity, negative = inhibition, usual class: inhibitors. actives 8.8% (n = 350,000). Q96KQ7; also: % is scaled to controls: 0 for no effect and ±100 for the full control effect; nearly all actives have a fitted effect of over 75% in size
#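 Methyltransferase reactions run at room temperature for 2 h (20 nM enzyme, 500 nM biotin-H3K9 peptide, 20 uM SAM) after a 15 min compound preincubation; product detected by AlphaScreen beads and anti-H3K9me1 antibody.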
# BAZ2B inh = BAZ2B (human) inhibition. Q9UIF8. AlphaScreen BAZ2B-H3K14Ac peptide displacement. Potency, µM (doses to about 114 µM), for inactives: at the top dose activity change, negative = inhibition, actives largely listed as inhibitors. actives 4.4% (n = 360,000); also: % is scaled to controls: 0 for no effect and ±100 for the full control effect; nearly all actives have a fitted effect of over 60% in size
#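 AlphaScreen displacement of biotin-H3(5-23)K14Ac peptide (50 nM final) from BAZ2B (50 nM final) in PBS pH 7.4, 0.01% Tween-20; complex preformed 30 min RT, then compounds (top 110 uM) 30 min RT, beads 20 min dark.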
# HP1b chromo inh = HP1-beta chromodomain-methylated histone interaction inhibition. AlphaScreen HP1-beta / biotin-H3K9me3 peptide binding. actives 0.56% (n = 390,000). P83916. AID 540317. Potency, µM (titrated, usually from 114 µM), for the others: at the top dose activity change, negative = inhibition, usual class: inhibitors; also: nearly all actives have a fitted effect of over 70% in size
#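 AlphaScreen: HP1-beta (50 nM) preformed 30 min with biotin-H3(1-18)K9me3 peptide (50 nM) in PBS pH 7.4, 0.01% Tween-20. Compound added for 30 min at RT, then streptavidin donor/nickel chelate acceptor beads (10 ug/mL) for 30 min.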
# L3MBTL1 inh = inhibitors of human L3MBTL1. AlphaScreen L3MBTL1–H3K9me1 peptide binding. Potency, µM (series often up to 57.1 µM), for the others: at the highest dose activity, negative = inhibition, actives largely listed as inhibitors. Q9Y468. actives 0.66% (n = 230,000); also: % is scaled to controls: 0 for no effect and ±100 for the full control effect; nearly all actives have a fitted effect of over 60% in size
#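 L3MBTL1 50 nM + b-AHA-H3(1-15)K9me1 75 nM, 30 min RT; compound added, 30 min RT; streptavidin donor/Ni-chelate acceptor beads 10 ug/mL each final, 30 min RT dark; AlphaScreen read.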
# GLS inhibitor = inhibitors of human glutaminase (GLS). O94925. GLS enzymatic activity, qHTS titration. Potency, µM (highest dose often 45.5 µM), for inactives: top-dose activity change, negative = inhibition, actives largely listed as inhibitors. actives 0.21% (n = 410,000); also: % is scaled to controls: 0 for no effect and ±100 for the full control effect
#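 hKGA in 45 mM KH2PO4 (pH 8.2), 0.02% Tween-20 with compound, then 1mM L-Glutamine (stock as added) plus glutamate oxidase/HRP/Amplex red coupling mix. Fluorescence read initially and after 30 min at RT; signal change reflects glutamate formation.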
# JMJD2A Tudor = JMJD2A Tudor domain (human) inhibition | O75164 | AlphaScreen JMJD2A-Tudor / H3K4me3 peptide binding | Potency, µM (titrated, usually from 114 µM), for inactives: at the highest dose activity change, negative = inhibition, actives largely listed as inhibitors | actives 4.4% (n = 390,000) | AID 504339; also: % is scaled to controls: 0 for no effect and ±100 for the full control effect; nearly all actives have a fitted effect of over 50% in size
# Numbers without * were called inactive; ? = inconclusive; . = not tested or not shown; [ ] = dose if it differs, or a comment. Hits are enriched below; roughly 10% of the tested compounds scored in any of these assays. Calls follow the shape of the dose curve; as a rule, active = well fitted curve in the direction sought with a large enough effect; inconclusive = small, poorly fitted or top-dose-only effect, or another doubt; inactive = no such curve, though single readings can be large; an effect the other way counts as inactive or inconclusive. Potency is read from the fitted curve at half-maximal effect.
SMILES,G9a block,BAZ2B inh,HP1b chromo inh,L3MBTL1 inh,GLS inhibitor,JMJD2A Tudor
COc1ccc(C)cc1S(=O)(=O)NCC(c1cccnc1)N1CCc2ccccc2C1 (configuration not stated),?,?,26.1%,.,5.4%,-32.3%
Cc1ccccc1C(=O)NC(=S)Nc1ccc(N2CCOCC2)cc1,44.7µM*,?,?,-22.7%,26.4%,?
O=C(Nc1ccc(Cl)cc1F)C1CC1c1ccccc1 (configuration not stated),.,7.7%,22.3%,9.2%,-2.1%,-8.2%
O=c1cc(CO)oc(CN2CCN(c3ccccc3)CC2)c1O,22.4µM*,-31.0%,-6.2%,-2.2%,41.5%,50.1µM*
COc1ccc(CN2CCN(Cc3ccc(C(F)(F)F)cc3)CC2)c(OC)c1,39.8µM*,25.1µM*,?,.,-4.7%,5.62µM*
Cc1cccc(N(C)C(=O)C2CCC(CNS(=O)(=O)c3cccc4nsnc34)CC2)c1 (configuration not stated),-33.1%[59 µM],-30.6%,10.9%,.,4.2%,-20.5%
Cc1cc2nn(-c3ccc(F)cc3)nc2cc1NC(=O)c1cccc([N+](=O)[O-])c1C,1.9%[59 µM],-14.0%,34.4%,.,1.8%,-0.4%
CCNc1nc(NCC)nc(C(=O)NN)n1,7.6%[59 µM],2.82µM*,57.5%,3.98µM*,22.9%,39.8µM*
CNC(=O)COc1ccc(S(=O)(=O)N2CCCC2)cc1,-0.7%,-3.0%,-14.2%,2.2%,?,11.2µM*
Cc1c(C(=O)N(Cc2ccncc2)CC2CCCO2)oc2c(F)cccc12 (configuration not stated),.,-8.8%,28.4%,.,9.8%,-20.8%
CCOc1ccc(NC(=O)C2CCCN(S(=O)(=O)c3cccc4nonc34)C2)cc1 (configuration not stated),3.7%[59 µM],-11.5%,6.3%,.,-1.7%,-16.4%
COc1ccc(CCNC(=O)CSc2nnc(-c3ccc(C)cc3)c(-c3ccc(C)cc3)n2)cc1OC,?,-9.9%,-9.8%,.,-0.3%,-32.7%
O=C1NN(c2ccccc2)C(=O)/C1=C/c1ccc(Sc2cccc3ccccc23)o1,31.6µM*,10µM*,?,?,-22.8%,?
Cc1c(-c2nsc(NC(=O)c3cccs3)n2)nnn1-c1ccc(Br)cc1,-26.6%[59 µM],-32.8%,37.2%,.,0.9%,-8.4%
O=C1ON=C(c2ccccc2)/C1=C/c1ccc(O)cc1,50.1µM*,-13.4%,36.5%,-6.0%,37.8%,-4.8%
CCNc1ncc2nc(-c3ccc(OC)cc3)c(=O)n(Cc3cccs3)c2n1,2.0%[0.501 µM],.,.,.,.,.
CN(C)c1ccc(Cc2cc3c(O)ccc(O)c3cc(Cc3ccc(N(C)C)cc3)c2=O)cc1,.,.,?,.,-6.4%,3.16µM*
CCC[C@@H](NS(=O)(=O)c1ccc(C)cc1)C(=O)Oc1ccc2c3c(c(=O)oc2c1)CCC3,?,2.4%,18.1%,3.8%,12.5%,-9.3%
O=C(CSc1nnc(Nc2ccccc2)s1)Nc1ccc(S(=O)(=O)N2CCOCC2)cc1,8.91µM*,-1.0%,21.3%,.,11.4%,-10.8%
CCC(C)[C@H](NC(=O)N1CC(=O)Nc2ccccc21)C(=O)N[C@@H](C(=O)O)c1ccccc1 (some centres not stated),79.4µM*,-11.6%,17.1%,.,-0.9%,-24.4%
Cc1cc(C)cc(NC(=O)N2CCN(C)c3ncccc32)c1,7.4%[59 µM],-23.9%,13.5%,.,10.0%,-19.2%
CC(C)c1ccc(NC(=O)c2cc([N+](=O)[O-])ccc2N2CCOCC2)cc1,?,-32.5%,-5.9%,.,-0.3%,-35.5%
CCn1nc(C)c(CCN(C)C(=O)Nc2cc(C)cc(C)c2)c1C,8.5%[12.7 µM],-12.2%,?,.,-11.6%,0.3%
CCOc1ccc(NC(=O)CN(C)C(=O)Cn2cnc3c2c(=O)n(C)c(=O)n3C)cc1OCC,50.1µM*,-4.0%,21.7%,-0.6%,-5.6%,1.4%
CCNC(=S)NNC(=O)c1cccnc1,24.8%[59 µM],5.8%,23.1%,9.1%,27.2%,-22.1%
SMILES,G9a block,BAZ2B inh,HP1b chromo inh,L3MBTL1 inh,GLS inhibitor,JMJD2A Tudor
Cc1ccc(C)c(NC(=S)/C(=C(\[O-])c2ccc(Cl)s2)[n+]2ccccc2)c1,?,35.5µM*,-20.0%,?,2.8%,?
COc1ccccc1CNC(=O)CSc1ncc(S(=O)(=O)c2ccc(C)c(Cl)c2)c(=O)[nH]1,-15.7%[59 µM],2.4%,27.3%[57 µM],.,2.8%,-11.5%
Fc1ccc(CNC(=S)NC2CCCC2)cc1,3.3%,-5.5%,33.2%,4.9%,-19.0%,-0.7%
O=C(O)/C=C/C(=O)Nc1c(F)cccc1F,50.1µM*,-0.4%,60.4%,1.5%,-3.1%,-6.0%
O=[N+]([O-])c1ccc(O)c(N=Cc2sc3ccccc3c2O)c1,44.7µM*,14.1µM*,-35.1%,-17.0%,26.5%,44.7µM*
CCCCCCCC/C=C\CCCCCCCC(=O)O,27.7%[59 µM],-23.1%,86.1%,.,-11.2%,89.1µM*
C=C1c2ccccc2O[C@H](C(=O)OCC)[C@@H]1CC(C)(C)c1ccccc1,3.3%,.,.,.,.,.
Cn1c(C(=O)N2CCN(Cc3ccccc3)CC2)cc2c(=O)n(C)c3ccccc3c21,44.7µM*,-3.3%,37.2%,.,-0.8%,?
CC(C)OC(=O)c1cccc(C(=O)O)n1,2.51µM*,?,5.9%,18.2%,4.6%,7.08µM*
Cc1ccc(N(CC(=O)NCc2ccco2)C(=O)CCC(=O)Nc2ccccn2)c(C)c1,22.4µM*,-13.9%,11.1%,.,-3.7%,-13.7%
Cc1ccccc1Nc1nc(NCc2ccco2)c2ccccc2n1,?,?,?,.,5.5%,56.2µM*
N#C/C(=C\c1ccccc1C(=O)O)c1nc2ccccc2[nH]1,7.6%[2.33 µM],3.1%,45.6%,.,-3.8%,-13.9%
COc1ccc(OCc2nnc(SCC(=O)N(C)Cc3ccccc3)n2N)cc1,7.08µM*,.,?,-5.6%,-14.4%,?
Cc1ccc(CNC(=O)CN(c2cc(C)cc(C)c2)S(=O)(=O)c2c(C)noc2C)cc1,6.6%[59 µM],.,52.6%,.,3.2%,-7.3%
N#Cc1c(NC(=O)c2ccc([N+](=O)[O-])o2)sc2c1CCC2,31.6µM*,39.8µM*,?,.,5.3%,?
CCOC(=O)c1ccc(NC(=O)NCCOCCn2c(=O)oc3ccccc32)cc1,-1.1%[59 µM],-3.6%,6.1%,.,-1.9%,-28.0%
O=C(c1cc(C(F)(F)F)cc(C(F)(F)F)c1)N1CCC2(CC1)CN(c1ccccc1)C2,10.5%[12.7 µM],.,.,.,.,.
Cc1ccc(C(=O)NCCCn2ccnc2)cn1,-5.5%,50.1µM*,10.6%,.,0.3%,5.1%
CCc1ccc(C(=O)NNc2cc(Cl)ccc2Cl)cc1,-3.3%,-8.0%,61.7%,2.8%,-2.0%,-25.2%
S=C(Nc1ccc(Br)cc1)N1CCn2cccc2C1c1cccnc1 (configuration not stated),?,?,-23.4%,?,-14.0%,?
C=C1CCN(C(CC(C)C)C(=O)NN2CCOCC2)S(=O)(=O)c2ccccc21 (configuration not stated),.,.,19.1%,.,.,4.8%
O=C(CSc1nnc(-c2cccs2)n1-c1ccccc1)NCc1ccc2c(c1)OCO2,-23.2%[12.7 µM],-8.3%,29.2%,.,6.8%,-28.6%
COc1cccc(-c2nnc(-c3ccccc3NC(=O)c3cccc(C(F)(F)F)c3)o2)c1,-23.0%[59 µM],-7.7%,16.7%,.,2.3%,-3.7%
